# Source: PubChem BioAssay (EPA / NIEHS)
# Results filed as inconclusive are left out. Active and inactive are the calls of the source. The calls were made as follows, unless noted: active = hit-call score of the fitted dose curve at least 0.9, where 1 is the maximum; inconclusive = response in the unintended direction; inactive = score below 0.9.
# Key:
# [1] = Tanguay_ZF_120hpf_SOMI_legacy: (Legacy) Oregon State University Tanguay Lab 120 Hour Post-fertilization zebrafish Assay for Somite Malformation (AID 2283647)
# Method in brief: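 Somitogenesis defects are recorded as binary calls in whole larvae at 120 hpf after continuous static chemical exposure starting at 6 hpf in dechorionated 5D embryos. DMSO serves as negative control and baseline.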
# [2] = Tanguay_ZF_120hpf_PFIN_legacy: (Legacy) Oregon State University Tanguay Lab 120 Hour Post-fertilization zebrafish Assay for Pectoral Fin Malformation (AID 2283648);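 also: each larva judged yes or no for fin defect by brightfield with dead larvae skipped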
# Method in brief: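 Dechorionated Tropical 5D wild-type zebrafish embryos, one per well, statically exposed from 6 to 120 hpf at 28C with 0.64% DMSO final. Pectoral fin malformation scored present/absent by brightfield at 120 hpf; not scored in dead embryos.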
# [3] = Tanguay_ZF_120hpf_CFIN_legacy: (Legacy) Oregon State University Tanguay Lab 120 Hour Post-fertilization zebrafish Assay for Caudal Fin Malformation (AID 2283649)
# Method in brief: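 Single dechorionated 5D wild-type embryos are dosed at 6 hpf (final DMSO 0.64%) and held statically at 28C. Caudal fin malformation is recorded as present or absent at 120 hpf under brightfield, excluding dead embryos.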
# [4] = Tanguay_ZF_120hpf_PIG_legacy: (Legacy) Oregon State University Tanguay Lab 120 Hour Post-fertilization zebrafish Assay for Pigmentation Malformation (AID 2283650)
# Method in brief: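 Dechorionated Tropical 5D wild-type embryos, one per well from 6 hpf, statically exposed at 28C in the dark until 120 hpf, 0.64% DMSO final. Pigmentation scored present/absent by brightfield microscopy; dead embryos not scored; fitted versus DMSO.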
# [5] = Tanguay_ZF_120hpf_CIRC_legacy: (Legacy) Oregon State University Tanguay Lab 120 Hour Post-fertilization zebrafish Assay for Circulatory Malformation (AID 2283651)
# Method in brief: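 Tropical 5D wild-type embryos, dechorionated with pronase at 4 hpf, were placed singly in wells at 6 hpf and exposed statically at 28C to 120 hpf (0.64% DMSO final). Circulatory malformation was scored present/absent by brightfield microscopy.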
# [6] = Tanguay_ZF_120hpf_SWIM_legacy: (Legacy) Oregon State University Tanguay Lab 120 Hour Post-fertilization zebrafish Assay for Swim Bladder Malformation (AID 2283654);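 also: swim bladder malformation in each larva scored yes or no under brightfield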
# Method in brief: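 Dechorionated wild-type Tropical 5D zebrafish embryos, one per well from 6 hpf, were statically exposed at 28C until 120 hpf in 0.64% DMSO. Swim bladder malformation scored as present/absent by brightfield microscopy; not scored in dead larvae.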
# [7] = Tanguay_ZF_120hpf_NC_legacy: (Legacy) Oregon State University Tanguay Lab 120 Hour Post-fertilization zebrafish Assay for Notochord and Tail Malformation (AID 2283656)
# Method in brief: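 Dechorionated 5D zebrafish, 1/well from 6 hpf; static exposure to 120 hpf, 28C, sealed, dark; final DMSO 0.64% v/v. NC scored binary (present/absent); dead embryos not scored. Fit vs DMSO baseline, gain direction.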
# [8] = Tanguay_ZF_120hpf_TR_legacy: (Legacy) Oregon State University Tanguay Lab 120 Hour Post-fertilization zebrafish Assay for Touch Response (AID 2283667)
# Method in brief: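 Tropical 5D wild-type zebrafish embryos statically exposed to 120 hpf at 28°C, sealed and dark-covered, 0.64% DMSO final; touch response scored as present/absent by brightfield microscopy at 120 hpf. Trimethyltin chloride 5 uM positive control; dead embryos not scored.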
# [9] = Tanguay_ZF_120hpf_ActivityScore_legacy: (Legacy) Oregon State University Tanguay Lab 120 Hour Post-fertilization zebrafish Assay Score for Activity (AID 2283742)
# Method in brief: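 Dechorionated Tropical 5D embryos, one per well from 6 hpf, statically exposed to 120 hpf at 28 °C in 0.64% DMSO. Mortality and malformations scored binary by brightfield microscopy; activity score combines 18 endpoints, fitted positively versus DMSO.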
# [10] = Tanguay_ZF_120hpf_TRUN_legacy: (Legacy) Oregon State University Tanguay Lab 120 Hour Post-fertilization zebrafish Assay for Truncated Body (AID 2283655)
# Method in brief: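 Single dechorionated zebrafish embryos received test chemical from 6 hpf in 0.64% DMSO, kept at 28C. At 120 hpf, brightfield inspection noted any truncated body.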
# [11] = CCTE_Padilla_ZF_144hpf_TERATOSCORE: (Legacy) CCTE's 144 Hour Post-fertilization zebrafish Assay Teratoscore, Padilla Lab (AID 2283679; active = hit-call score of the fitted dose curve at least 0.9, where 1 is the maximum; inactive = score below 0.9;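 as to AC50: zebrafish embryos with chorions exposed by immersion from 6-8 hpf to 5 dpf with daily renewal; teratogenicity score from eye scoring of death hatching and malformations at 144 hpf; higher score means more developmental defects relative to DMSO baseline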)
# Method in brief: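 Larvae scored by eye at 144 hpf for death, hatching and malformations after a day in clean Hanks'. Before that, daily-renewed exposure at 80 uM (0.4% DMSO, 26C) from roughly 6-8 hpf through 5 dpf, 4 embryos per chemical.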
# [12] = STM_H9_OrnithineISnorm_perc: Stemina devTOX quickPredict H9 human embryonic stem cell (hESC)-based Assay for Ornithine (ORN) Metabolite Biomarker, Normalized (AID 2283712; active = hit-call score of the fitted dose curve at least 0.9, where 1 is the maximum; inactive = score below 0.9;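 also: ornithine released into spent medium during last day measured by mass spectrometry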)
# Method in brief: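 Undifferentiated pluripotent H9 hESCs were exposed to compound for 72h, with media and compound replaced every 24h. Ornithine in final 24-h conditioned media was measured by UPLC-HRMS, normalized to 13C-labeled spike-in standard and to median 0.1% DMSO control.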
# [13] = STM_H9_CystineISnorm_perc: Stemina devTOX quickPredict H9 human embryonic stem cell (hESC)-based Assay for Cystine (CYSS) Metabolite Biomarker, Normalized (AID 2283713; active = hit-call score of the fitted dose curve at least 0.9, where 1 is the maximum; inactive = score below 0.9)
# Method in brief: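 Undifferentiated H9 hESCs were exposed to compound for 72h, with medium and compound replaced every 24h. Final-24h conditioned medium was deproteinized and analyzed by UPLC-HRMS. Cystine EIC area was normalized to spiked C13 standard and 0.1% DMSO median.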
# [14] = STM_H9_OrnCyssISnorm_ratio: Stemina devTOX quickPredict H9 human embryonic stem cell (hESC)-based Assay for Ornithine (ORN):Cystine (CYSS) Ratio (AID 2283714)
# Method in brief: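 Undifferentiated H9 hESCs exposed 72 h, media and compound replaced every 24 h; final 24-h conditioned media deproteinized and analysed by UPLC-HRMS against C13 spike-ins. Value is the internal-standard-normalized ORN/CYSS ratio versus 0.1% DMSO.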
# [15] = system: Thyroperoxidase (TPO), gene 54314; test: CCTE_Simmons_AUR_rTPO: CCTE's Amplex UltraRed Assay for Thyroperoxidase (TPO) Inhibition, Simmons Lab (AID 2283662);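 also: potency for loss of signal meaning inhibition of peroxidase activity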
# Method in brief: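 Rat thyroid microsomal TPO + 25 uM AUR in 200 mM K phosphate; cpd 5 nM–87.5 uM [final], 8 conc, 0.5% DMSO; 300 uM H2O2 starts rxn; 37C dark 30 min; endpoint FI 544/590 nm; n=3.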
# [16] = CCTE_Simmons_CellTiterGLO_HEK293T: Viability Assessment in CCTE's Assays for Thyroperoxidase (TPO) Inhibition, Simmons Lab (AID 2283665);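 as to AC50: cells exposed to compound for 24 h before readout; actives reduce ATP signal below DMSO vehicle meaning cytotoxicity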
# Method in brief: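 HEK293T cells in DMEM with 1% FBS were dosed with 8 concentrations (5 nM–87.5 uM final, 0.5% DMSO) for 24 hr at 37C; ATP content was read by CellTiter-Glo luminescence, loss-of-signal versus DMSO, three biological replicates.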
# [17] = read-out: solute carrier (SLC22A6), SLC22A6 (gene 9356); test: LTEA_HepaRG_SLC22A6: Life Technologies and Expression Analysis (LTEA) Assay for solute carrier (SLC22A6) using HepaRG (AID 2283653; active = hit-call score of the fitted dose curve at least 0.9, where 1 is the maximum; inactive = score below 0.9); conditions: mRNA level, 48 h; actives raise or lower the signal
# Method in brief: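 Gene-expression endpoint in HepaRG hepatic cells: duplicate 8-point concentration-response, highest 100 uM, 48 h treatment in serum-free medium with 0.5% DMSO. SLC22A6 expression measured by qRT-PCR, normalised to ACTB/GAPDH/POLR2A.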
# [18] = read-out: solute carrier (SLC10A1), SLC10A1 (gene 6554); test: LTEA_HepaRG_SLC10A1: Life Technologies and Expression Analysis (LTEA) Assay for solute carrier (SLC10A1) using HepaRG (AID 2283657; active = hit-call score of the fitted dose curve at least 0.9, where 1 is the maximum; inactive = score below 0.9); conditions: mRNA level, 48 h; actives raise or lower the signal
# Method in brief: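 HepaRG cells (single lot) exposed 48 h in serum-free induction medium, 8-point half-log series from 100 uM top in 0.5% DMSO, duplicate. SLC10A1 mRNA by qRT-PCR normalised to ACTB, GAPDH, POLR2A; bidirectional fit versus DMSO.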
# [19] = read-out: matrix metalloproteinase-1 (MMP1), MMP1 (gene 4312); test: LTEA_HepaRG_MMP1: Life Technologies and Expression Analysis (LTEA) Assay for matrix metalloproteinase-1 (MMP1) using HepaRG (AID 2283658; active = hit-call score of the fitted dose curve at least 0.9, where 1 is the maximum; inactive = score below 0.9); conditions: mRNA level, 48 h; actives raise or lower the signal
# Method in brief: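 In this screen, human liver HepaRG cultures receive each chemical in duplicate for 48 h (top 100 uM, 0.5% DMSO). MMP1 expression is then quantified by TaqMan qRT-PCR with ACTB/GAPDH/POLR2A normalization.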
smiles,measurement,setting,value
OCCCl,outcome,[1],inactive
same,outcome,[2],inactive
same,outcome,[3],inactive
same,outcome,[4],inactive
same,outcome,[5],inactive
same,outcome,[6],inactive
same,outcome,[7],inactive
same,outcome,[8],inactive
same,outcome,[9],inactive
O=Cc1ccco1,outcome,[1],inactive
same,outcome,[2],inactive
same,outcome,[3],inactive
same,outcome,[4],inactive
same,outcome,[5],inactive
same,outcome,[10],inactive
same,outcome,[7],inactive
same,outcome,[8],inactive
same,outcome,[11],inactive
same,outcome,[9],inactive
O=C(Oc1ccc(Br)cc1)N1CCN2CCC1CC2,outcome,[1],inactive
same,outcome,[2],inactive
same,outcome,[3],inactive
same,outcome,[4],inactive
same,outcome,[5],inactive
same,outcome,[6],inactive
same,outcome,[10],inactive
same,outcome,[7],inactive
same,outcome,[9],inactive
CCCCCCCCCCCCCN1CC(C)OC(C)C1 (configuration not stated),outcome,[1],inactive
same,outcome,[2],inactive
same,outcome,[3],inactive
same,outcome,[4],inactive
same,outcome,[5],inactive
same,outcome,[6],inactive
same,outcome,[10],inactive
same,outcome,[8],inactive
same,AC50,[11],90100 nM (active)
same,outcome,[12],inactive
same,AC50,[13],2780 nM (active)
same,AC50,[14],2620 nM (active)
same,outcome,[9],inactive
C=CCc1ccc2c(c1)OCO2,outcome,[1],inactive
same,outcome,[2],inactive
same,outcome,[3],inactive
same,outcome,[4],inactive
same,outcome,[6],inactive
same,outcome,[10],inactive
same,outcome,[7],inactive
same,AC50,[15],36400 nM (active)
same,AC50,[16],66700 nM (active)
same,outcome,[8],inactive
same,outcome,[9],inactive
[Cl-].[Cl-].[Hg+2],AC50,[1],3870 nM (active)
same,AC50,[2],3500 nM (active)
same,AC50,[3],1080 nM (active)
same,AC50,[4],1050 nM (active)
same,AC50,[5],3580 nM (active)
same,AC50,[6],1020 nM (active)
same,AC50,[10],3830 nM (active)
same,AC50,[16],939 nM (active)
same,AC50,[8],1150 nM (active)
same,AC50,[11],82.6 nM (active)
same,AC50,[12],1340 nM (active)
same,AC50,[13],882 nM (active)
same,AC50,[14],995 nM (active)
same,AC50,[9],4320 nM (active)
O=[N+]([O-])C(Br)(CO)CO,outcome,[1],inactive
same,outcome,[2],inactive
same,outcome,[3],inactive
same,outcome,[4],inactive
same,outcome,[17],inactive
same,outcome,[6],inactive
same,outcome,[7],inactive
same,outcome,[18],inactive
same,outcome,[19],inactive
same,outcome,[8],inactive
same,outcome,[9],inactive
[As]#[In],outcome,[1],inactive
same,outcome,[2],inactive
same,outcome,[3],inactive
same,outcome,[4],inactive
same,outcome,[5],inactive
same,outcome,[6],inactive
same,outcome,[10],inactive
same,outcome,[7],inactive
same,outcome,[8],inactive
same,outcome,[9],inactive
Nc1ccc(Cc2ccc(N)cc2)cc1,outcome,[1],inactive
same,outcome,[2],inactive
same,outcome,[3],inactive
same,outcome,[4],inactive
same,outcome,[6],inactive
same,outcome,[7],inactive
same,AC50,[15],77.6 nM (active)
same,outcome,[16],inactive
same,outcome,[8],inactive
same,outcome,[9],inactive
c1ccc(C2CO2)cc1 (configuration not stated),outcome,[1],inactive
same,outcome,[2],inactive
same,outcome,[3],inactive
same,outcome,[4],inactive
same,outcome,[5],inactive
same,outcome,[6],inactive
same,outcome,[10],inactive
same,outcome,[7],inactive
same,outcome,[8],inactive
same,outcome,[9],inactive
OCCOCCO,outcome,[1],inactive
same,outcome,[2],inactive
same,outcome,[3],inactive
same,outcome,[4],inactive
same,outcome,[6],inactive
same,outcome,[10],inactive
same,outcome,[7],inactive
same,outcome,[8],inactive
same,outcome,[11],inactive
same,outcome,[9],inactive
